A selection: hits, their analogues and other compounds. The true share with any hit is near 4.8%.
Hsp70 activator = switches on Hsp70 transcription | HeLa Hsp70 promoter luciferase reporter, luminescence; scaled: vehicle 0, proteasome-inhibitor control 100% | activation, % at 10 µM | actives 0.04% (n = 200,000) | AID 1203;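 active = activation above the mean across all tested compounds plus 3 SD, cutoff set per campaign, cut at about 5.5% in these data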;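 note: 100% = MG132 at 30 µM as the positive control and 0% = DMSO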
NF-kB expr up = NF-kB expression increase, human neuronal cells; NF-kB reporter expression; stronger effect = higher value; fold change at 12.5 µM; actives 1.6% (n = 190,000); in the data active = fold change above about 3.3
Wee1 stabilizer = human Wee1 degradation inhibition, primary screen. P30291. HeLa Luc-Wee1K328M stability, luciferase luminescence; 100% = proteasome inhibitor MG132 effect. reporter increase, % at 5 µM. actives 1.2% (n = 220,000). AID 1321;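 active = activation above the mean of all tested compounds plus 3 SD, set per screening run, cut at about 8.8% in these data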;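 note: cells exposed to compound for 20 h before luminescence read; 0% = DMSO alone and 100% = MG132 at 30 µM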
Target sequence (P30291 whole entry K328M): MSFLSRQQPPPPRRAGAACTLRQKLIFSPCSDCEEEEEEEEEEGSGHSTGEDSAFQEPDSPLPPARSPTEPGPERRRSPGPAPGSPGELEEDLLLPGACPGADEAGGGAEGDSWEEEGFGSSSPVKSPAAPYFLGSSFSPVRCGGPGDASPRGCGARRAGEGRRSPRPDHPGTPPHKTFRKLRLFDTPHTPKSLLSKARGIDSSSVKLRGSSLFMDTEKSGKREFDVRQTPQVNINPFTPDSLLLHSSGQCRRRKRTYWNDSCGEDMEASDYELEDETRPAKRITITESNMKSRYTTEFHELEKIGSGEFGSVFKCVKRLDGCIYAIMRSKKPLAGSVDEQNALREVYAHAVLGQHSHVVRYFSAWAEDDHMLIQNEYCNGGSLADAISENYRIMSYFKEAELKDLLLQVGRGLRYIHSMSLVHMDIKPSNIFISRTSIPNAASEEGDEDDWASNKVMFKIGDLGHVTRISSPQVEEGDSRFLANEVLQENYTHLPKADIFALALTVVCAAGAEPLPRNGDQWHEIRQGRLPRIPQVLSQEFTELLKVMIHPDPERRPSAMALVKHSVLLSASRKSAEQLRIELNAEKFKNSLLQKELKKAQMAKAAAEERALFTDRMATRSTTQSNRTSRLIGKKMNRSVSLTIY
STAT1 act = increases IFN-gamma driven STAT1 reporter signal; NIH 3T3 STAT1-luciferase reporter, luminescence; 100% = IFN-gamma alone, no compound; activation (% of control), % at 5.5 µM; actives 2.6% (n = 200,000); AID 932;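 active = activation above the screen-wide mean activation plus 3 SD, cut at about 130% in these data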;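 note: raw ratio to IFN-gamma control signal so 100% means no change and 0% no light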
APP 5'UTR act = activates APP 5'UTR luciferase reporter | SH-SY5Y APP 5'UTR luciferase reporter, luminescence; zero percent = DMSO vehicle wells | activation, % at 2 µM | actives 1% (n = 190,000) | AID 1276;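 active = activation above a set limit, based on mean plus 3 SD of controls, cut at about 140% in these data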
APP 5UTR inh = APP translation inhibition; SH-SY5Y APP 5'UTR-luciferase reporter, luminescence; inhibition, % at 2 µM; actives 0.82% (n = 190,000); AID 1285;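 active = inhibition above a set limit, derived from the sample mean plus 3 SD, cut at about 45% in these data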
STAT1 activ conf = confirmation of STAT1 signaling activators; shares compounds with STAT1 act; NIH 3T3 STAT1-luciferase reporter, IFN-gamma potentiation, luminescence; 100% = IFN-gamma EC80 alone, no compound; activation (% of control), % at 5.7 µM; actives 97% (n = 1,200); AID 1262;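 active = activation above a set limit carried over from the earlier primary STAT1 screen, cut at about 140% in these data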;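 note: simple ratio to median IFN-gamma plus DMSO wells so 0% means no light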
NFkB act STAT1ct = counter-screen for STAT1 activators: NF-kappaB activation | actives 43% (n = 1,200) | HEK293T NF-kB luciferase reporter, TNF-alpha stimulated, luminescence; 100% = TNF-alpha with vehicle only | activation (% of control), % at 5.7 µM | shares compounds with STAT1 act;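 active = activation above the mean of solvent-only control wells plus 3 SD, set per campaign, cut at about 130% in these data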;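 note: TNF-alpha given at a submaximal dose yielding about 80% of full reporter signal; values are well signal over median control so 100% means no change and 0% no light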
STAT3 act 2 = counter-screen for STAT1 activators: human STAT3 activation; shares compounds with STAT1 act; U3A cells STAT3-luciferase reporter, IL-6, luminescence; cells lack STAT1; 100 = IL-6 alone, no compound effect; activation (% of control), % at 5.7 µM; actives 46% (n = 1,200);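 active = activation above the solvent-only control well mean plus 3 SD, set per plate batch, cut at about 110% in these data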;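 note: 0% = no luminescence and 100% = median IL-6 plus DMSO wells; higher means more STAT3 reporter activation so hits are non-selective activators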
* hit, by the source's call; . = no result shown.

SMILES	Hsp70 activator	NF-kB expr up	Wee1 stabilizer	STAT1 act	APP 5'UTR act	APP 5UTR inh	STAT1 activ conf	NFkB act STAT1ct	STAT3 act 2
COc1ccc2c(c1)oc(=O)c1cc(OC)ccc12	0.1	2.44	1.5	153.1*	82.5	-82.5	152.2*	123.8	103.3
Cc1cnc(NC(=O)c2cc3ccccc3o2)s1	-0.3	3.29	1.6	58.6	94.6	-94.6	.	.	.
CN1CCN(Cc2nc3ccccc3c(=O)n2Cc2nc(-c3cccc([N+](=O)[O-])c3)cs2)CC1	-0.2	0.73	-1.2	41.5	6.4	-6.4	.	.	.
COc1ccc(-c2nnn(Cc3ccccc3F)n2)cc1	0.0	2.94	2.9	163.0*	117.8	-117.8	176.2*	133.3*	114.4*
c1ccc2c(c1)oc1c(Nc3ccc4c(c3)OCO4)ncnc12	-0.2	2.18	-0.5	157.7*	79.7	-79.7	202.2*	142.4*	109.6
C=C(C)COc1ccc(-c2[nH]ncc2-c2ccc(OC)cc2)c(O)c1	.	.	-1.3	.	.	.	.	.	.
CC(C)(C)N1C(=O)c2ccc(C(=O)Nc3nccs3)cc2C1=O	-0.2	2.02	-0.8	154.4*	-10.7	10.7	174.1*	125.9	116.8*
CCOC(=O)CSc1nc2cc3c(cc2cc1C#N)OCCO3	0.5	1.22	6.8	174.2*	181.1*	-181.1	292.6*	142.7*	122.6*
Cc1occc1C(=O)Nc1nnc(-c2cccs2)s1	0.2	1.51	5.0	157.2*	113.9	-113.9	194.0*	130.8	112.5*
COc1ccc(NC(=O)c2nc3ccccc3s2)cc1	-0.2	7.53*	-2.2	160.7*	207.9*	-207.9	231.7*	96.2	99.3
CCOC(=O)C1=C2SCC(=O)N2C(N)=C(C#N)C1	-0.3	1.07	-1.0	104.6	-2.4	2.4	.	.	.
COc1cccc(NC(=O)c2ccncc2)c1	-0.3	1.29	2.3	104.5	8.2	-8.2	.	.	.
Cc1noc(NS(=O)(=O)c2ccc(N/C=C/C(=O)c3ccncc3)cc2)c1C	0.1	1.03	2.9	107.7	-1.2	1.2	.	.	.
CCOC(=O)c1cnc(SCc2ccccc2)nc1N	0.2	8.96*	3.2	157.8*	146.4*	-146.4	211.8*	135.3*	109.1
NS(=O)(=O)c1ccc(N/N=C/c2cn(-c3ccccc3)nc2-c2cccs2)c([N+](=O)[O-])c1	-0.4	0.97	4.4	110.1	-0.7	0.7	.	.	.
COc1ccc(N2CCc3c(C)nc4c(OC)cc(OC)cc4c32)cc1	0.2	0.61	-0.3	97.4	8.7	-8.7	.	.	.
Clc1ccc(CSc2ccc(-c3ccccn3)nn2)cc1	-0.4	1.92	-1.4	125.8	52.8	-52.8	.	.	.
CC(C)CC1(C)NC(=O)NC1=O (centres undefined)	-0.2	1.26	0.9	99.7	-7.6	7.6	.	.	.
CCOc1ccc2nc(NC(=O)Nc3cccs3)sc2c1	-0.1	9.52*	1.9	183.9*	215.8*	-215.8	252.9*	149.2*	120.6*
COC(=O)Cn1nc(-c2ccc(C)c(S(=O)(=O)N(C)C)c2)c2ccccc2c1=O	-0.6	1.31	1.9	97.8	-1.3	1.3	.	.	.
Cn1nnc2c(N3CCCCC3)nccc21	0.3	0.9	2.5	103.0	-4.9	4.9	.	.	.
COCCNC(=O)COc1ccc(C)cc1C	-0.2	0.96	5.6	93.3	-9.8	9.8	.	.	.
CCn1c(SCc2nc3ccccc3c(=O)[nH]2)nnc1C(C)NC(=O)c1ccccc1 (centres undefined)	0.1	1.04	1.2	93.7	3.1	-3.2	.	.	.
O=C(Oc1ccc2ccccc2c1Cl)N1CCCCCC1	-0.1	5.13*	6.1	173.7*	133.3	-133.3	211.1*	118.4	140.7*

Source: PubChem BioAssay (several laboratories)
